# Over roughly 25,000 sequences, “ln(normalized median fluorescence intensity)” has its median near 9.3; the highest 2% begin near 10. The full list was thinned out, with the highest values kept by preference.
# Test system: PF3D7_0420300 AP2 domain 1 (GST-tagged)
# Assay: gcPBM binding intensity (ln(normalized median fluorescence intensity)); higher = stronger DNA binding
# In short: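 GST-tagged P. falciparum DNA-binding domains, expressed in E. coli (about 25 μg on average), were applied for 1 h to an Agilent 4 × 180k array of primer-extended double-stranded 36-bp intergenic genomic probes plus negative controls. The binding buffer was 1× PBS with 1% milk, 0.2 mg/ml BSA, 0.5% salmon testes DNA and 0.03% Triton X-100. Bound protein was detected with Alexa488 anti-GST antibody and scanned at 488 nm. Binding intensity is the highest Masliner-normalised natural-log median intensity across replicate spots of either probe orientation.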
row,Sequence,gcPBM binding intensity (ln)
1,ATAAATGACAAATTAACACACATATATTATAGATAT [CACACA_site7770],9.68
2,TAATTTTTATTCAAGAGTACACAAAAGATAACTAAA [XGTACX_site4060],9.14
3,ATAATATGAAATATAACACACATATATAAAAACATT [CACACA_site866],9.72
4,AATATATAAACATATACACACAAAAACATATATATA [CACACA_site4855],10
5,AAAAAAAAAAAAAACACACACACACCCATACACATA [CACACA_site2860],10.1
6,ATTTATGTTATATATACACACACAAAAGAAAAAAAA [CACACA_site8977],9.82
7,AACAGACAGAAACACACACACATATATATATATATA [CACACA_site3394],9.81
8,ATTAAAAAAGAATATACACACCAAAACTGTTTGTTA [CACACA_site4687],9.21
9,AAAAAAAAAAAACACACACACACACCCATACATACA [CACACA_site707],10.2
10,GCATATTTTATAATTTTACACACCATATAAAATAAT [CACACA_site8904],9.51
11,TTTTAAATAAAAAAATTAAATTAAAATATATAAAAA [XGTACX_negctrl_site490],8.82
12,AAAAAAAAAAAAAACACACACACACCCATACAAAAT [CACACA_site1446],10.1
13,GACCCCATATACATATGTACATACATAATATATATA [XGTACX_site1817],9.57
14,CTTTTTTTAATGATAACACACATGTTGTGCATAGAC [CACACA_site3270],9.32
15,AAACAAAAAATATATACACACTAAACATAAAAAAAA [CACACA_site4185],9.83
16,CAAAAAAAATTATACACACACACACCGATATATATA [CACACA_site4719],10.2
17,TATATATTAAAACACACACACATATATATATATATA [CACACA_site3787],9.67
18,CATACATACAGACACACACACATATTTATATTTATA [CACACA_site6172],9.94
19,CAAAAATAAAAGAAATGTACAAAAAATAATAAAAAA [XGTACX_site6597],9.43
20,TAAATAAATTTATACACACACACACCGATATATATA [CACACA_site4622],10.1
21,AATACAGACAGACACACACACAAAATAAAATACAAA [CACACA_site245],10.1
22,ACCTATTTCAAACACACACACACACCCACAAACATA [CACACA_site977],10.4
23,TATGTGAATATAATCACACACAATACGGAAACCCAC [CACACA_site2725],9.77

row,Sequence,gcPBM binding intensity (ln)
1,AACACCCAAAAACACACACACATACATACATACATA [CACACA_site4411],9.98
2,AAAAAAAAAAAACACACACACACACTAATACATACA [CACACA_site8135],10.1
3,AATACTCAAAAGAATCGTACAAACAACACTCCCACG [XGTACX_site7564],9.4
4,AACAAATACGAACACACACACACACTAAAAAAAAAA [CACACA_site6386],10.2
5,TAAATAATGTAAAAAACATCATCAAAATGTTAATTA [CACACA_negctrl_site1768],9.09
6,TTTTATGATAATTTTGCACACACTTAGGAAAAATTA [CACACA_site1556],9.31
7,CTAAACAAAAAATAATGTACACATACATAAAAAATA [XGTACX_site1808],9.35
8,TATACACGCGGACACACACACACACGCAAAAAAAAA [CACACA_site6377],10.1
9,AAAAAAAAAAAGTACACACATACATATAAATATATA [CACACA_site1809],9.46
10,TATATATACATATACACACACACACCGATATATATA [CACACA_site8706],10.2
11,TAAAAAGGAAGACACACACACACATATATAAATATA [CACACA_site7657],10.2
12,CCAAACAAAAAAAAAAGTACATAAAACACCTATTTG [XGTACX_site5645],9.46
13,ATTATATATATTTATGCACACAAAATATATTATATA [CACACA_site9244],9.29
14,TTGTTATAGAAGCATTCACACACACCCATACATACA [CACACA_site8414],9.87
15,CACTAAAAGAAACACACACACACACCCATATATATA [CACACA_site4151],10.2
16,ATTAATATATTATCATGTACACAAAAATAATTTTAT [XGTACX_site7257],9.13
17,AATACAATTTATAACACACACACAAGAATACCTATA [CACACA_site6705],10.3
18,GTGTATTTTGTGCGCACACACATGCAAAAAGAAATA [CACACA_site6660],9.55
19,AGAAAAAAAAAACACACACACACACCCTCAATATAA [CACACA_site39],10.1
20,CATATAAAAATATGCACACACAGGAATACAAACATA [CACACA_site684],10.2
21,CATATAAATAAATACACACACACACGCCTTATAATT [CACACA_site7830],10.2
22,TACAATTTATGACACACACACAATAATACCTATATA [CACACA_site6704],9.95
23,AATACAATTTATAACACACACACAATAATACATATA [CACACA_site1252],10.2

row,Sequence,gcPBM binding intensity (ln)
1,TACATACACAGACACACACACATATATATATATATA [CACACA_site3557],9.89
2,AAAAAAAAAAGAATAGCACACACACCGATATAAATA [CACACA_site8111],10.1
3,CACATACAGATATATACACACAAATATATATACTCA [CACACA_site4591],9.76
4,TATTGTAGAGGCAAAAGTACACATTTAATAATTTCC [XGTACX_site1151],9.23
5,AAAAAATATATATATATATATATGTAATATTTTTTT [XGTACX_negctrl_site439],9.07
6,TTTATTAAGAAACACACACACACACCCAAAATAAAA [CACACA_site242],10
7,ATAATATATATTAATACACACACACCGATATATATA [CACACA_site9261],10.1
8,AAAATATATACACAAACATGCATATAATAAATAAAT [TGCATGCA_site711],9.48
9,ATAAAATATTTTTGAACATGCAGGTAAAAAATAAAA [TGCATGCA_site1019],9.27
10,AGACAGCGCACAAACACACAAACACCCACCCACATA [CACACA_site451],10.2
11,AAAAAAAAAAAACACACACACACACCCAAATATATA [CACACA_site150],10.1
12,ATAGTATACGGACACACACACACACCGATATATATA [CACACA_site5032],10.3
13,CGCGCACACGGACACACACACACACGGATATAAATA [CACACA_site7102],10.2
14,AGAAAAAACAAAAGAGAAATGAAAAAAAAAAAAAAA [XGTACX_negctrl_site482],8.87
15,CAAACAAACAGACACACACACACACCCAAAAATGAT [CACACA_site2430],10.4
16,TTTTGCGAAAAAAGGTGTACTGTAAATATATTGAGG [XGTACX_site8941],9.09
17,CGCACAGACGGACACACACACACATATATATATATA [CACACA_site5249],10.1
18,TTGTTTCTCTTTAAAAGTACAAAAATGGTTACATAT [XGTACX_site3109],8.95
19,ATTATAAATATATTTTGTACTTAAAAGGAAAAAAAA [XGTACX_site55],9.02
20,GTAGTCCAAAAAAAGCGTACACAGAAAAAAAAAAAA [XGTACX_site4273],9.14
21,TTTTTTATTTTAATGTATTATTTTTATGTAATATAT [GTGCAC_negctrl_site391],9.23
22,TTCATTCATTTTATTACACACAAAAAAAAAAAAAAA [CACACA_site3680],9.07
23,TATATACATAAAATTTGTACATATATATATATATAT [XGTACX_site3214],9.28

row,Sequence,gcPBM binding intensity (ln)
1,AATGTACACCCACCCACACACAAACAAATATATATA [CACACA_site5521],10.2
2,AAAAAAAATTTTAATTGTACAAAAAAAAAAAATATA [XGTACX_site2259],8.91
3,AATATTAAAGAATAATGTACAAAATAAAAGCAAAGA [XGTACX_site3550],9.86
4,TTTATATTATAATATAATAATGATCTTAATTTTTTT [XGTACX_negctrl_site100],8.91
5,CATATAAGACAAAAGGTGCAATTTTAATGCTTTTAT [GTGCAC_site9432],9.31
6,GTAAGAAACAGACACACACACATATATATATATATA [CACACA_site794],9.79
7,AAAAATTTGGCATACACACACACACGCACACGCACA [CACACA_site6422],10.2
8,ATAATACCCAAGCACACACACACACCGATATATATA [CACACA_site8344],10.4
9,TATAGATACATATACACACACACACCGACATATATA [CACACA_site9138],10.3
10,CACGCATACAGACACACACACACACCGATATATATA [CACACA_site8113],10.3
11,TGTATTAACAAAAAGGTGCGGATATATATAAAAAAT [GTGCAC_site9473],9.61
12,TATATAAATAGACACACACACACATATAAATAAATA [CACACA_site7855],10.2
13,AAAAAAAAAAAAAAAAAAAAAAAAAAATGAGATACA [GTGCAC_negctrl_site160],9.13
14,ACCTTTGATATATACACACACATAAAAAAAATATAT [CACACA_site6952],9.93
15,TAAAAAGGAAAACACACACACACATATATATATATA [CACACA_site3588],9.9
16,ACTTGTAAGAAACACACACACACACCGATATATATA [CACACA_site4594],10.4
17,AAATTCTTAACCCAACGTACATATAATAAATTCTTA [XGTACX_site8538],9.1
18,GGTCTTTTCAACACACGTACATAAAAATATTATACA [XGTACX_site5360],9.47
19,ATCTTATATGATCACACACACACGCACAAAACAGAA [CACACA_site4913],10.1
20,TAATTTATAACACGCGCACACATATATATATAGTAA [CACACA_site121],9.57
21,AAAACTTTTTTAACAGAAAAATAGGGATACAATATA [CACACA_negctrl_site1708],9.35
22,AATATAATATAATATAGTACGTAAAAATATTATACA [XGTACX_site2170],9.47
